Several values for one entry are separate records, joined by “and”; a condition that tells them apart may be missing. Equal values may be shown once. The whole screen tested about 5,500 compounds, of which about 2,000 (36%) were called active. Roughly 18% stayed inconclusive and do not appear here. Cut-off read from the data, not from the text of the source: active = normalized growth mostly below about 0.91 (no sharp cut-off); inconclusive = no clear call, values can overlap the other calls; inactive = mostly above about 0.92. This is one part of the list.
Assay: chemical genetic growth profiling, strain panel (AID 1159580);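 note: tested at 20 µM; growth read once vehicle control cultures reached saturation at 30 °C; 1 = growth at the plate median or of vehicle wells; lower values mean less growth of the strain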
Conditions: S. cerevisiae deletion strains, growth OD

Measured: normalized growth

O=C(O)CCCOc1ccc(Cl)cc1Cl
0.999 (inactive) and 0.829 (active): locus YHR030C, strain SLT2, stronger effect = lower value
inactive: locus YAL013W, strain DEP1, stronger effect = lower value 0.993 | locus YAL021C, strain ccr4, stronger effect = lower value 0.941 | locus YAL026C, strain drs2, stronger effect = lower value 0.931 | locus YAL030W, strain snc1, stronger effect = lower value 0.944 | locus YBL061C, strain skt5, stronger effect = lower value 0.948 | locus YBR009C, strain hhf1, stronger effect = lower value 0.951 | locus YBR021W, strain FUR4, stronger effect = lower value 0.97 | locus YBR023C, strain chs3, stronger effect = lower value 0.954 | locus YBR229C, strain ROT2, stronger effect = lower value 1.01 | locus YBR231C, strain swc5, stronger effect = lower value 0.962 | locus YBR279W, strain paf1, stronger effect = lower value 0.962 | locus YCL011C, strain gbp2, stronger effect = lower value 0.957 | locus YCL016C, strain dcc1, stronger effect = lower value 0.958 | locus YCL029C, strain bik1, stronger effect = lower value 1 | locus YCL061C, strain MRC1, stronger effect = lower value 0.938 | locus YCL069W, strain vba3, stronger effect = lower value 0.944 | locus YCR088W, strain abp1, stronger effect = lower value 0.929 | locus YDL005C, strain med2, stronger effect = lower value 0.946 | locus YDL035C, strain GPR1, stronger effect = lower value 1.01 | locus YDL040C, strain nat1, stronger effect = lower value 0.961 | locus YDL074C, strain BRE1, stronger effect = lower value 1 | locus YDL101C, strain DUN1, stronger effect = lower value 1.01 | locus YDL134C, strain PPH21, stronger effect = lower value 0.999 | locus YDL185W, strain tfp1, stronger effect = lower value 0.986 | locus YDL192W, strain arf1, stronger effect = lower value 1.02 | locus YDR001C, strain nth1, stronger effect = lower value 0.942 | locus YDR069C, strain doa4, stronger effect = lower value 0.955 | locus YDR101C, strain arx1, stronger effect = lower value 1.01 | locus YDR150W, strain NUM1, stronger effect = lower value 0.994 | locus YDR159W, strain sac3, stronger effect = lower value 0.902 | locus YDR162C, strain NBP2, stronger effect = lower value 0.99 | locus YDR195W, strain ref2 0.955 | locus YDR297W, strain sur2, stronger effect = lower value 0.962 | locus YDR318W, strain mcm21, stronger effect = lower value 1.01 | locus YDR334W, strain swr1, stronger effect = lower value 0.945 | locus YDR335W, strain msn5, stronger effect = lower value 0.943 | locus YDR388W, stronger effect = lower value 1.01 | locus YDR392W, strain spt3, stronger effect = lower value 0.893 | locus YDR502C, strain sam2, stronger effect = lower value 1.01 | locus YEL003W, strain gim4, stronger effect = lower value 0.963 | locus YEL037C, strain rad23, stronger effect = lower value 0.954 | locus YEL061C, strain CIN8 (second series), stronger effect = lower value 0.929 | locus YEL061C, strain CIN8, stronger effect = lower value 0.998 | locus YER015W, strain faa2, stronger effect = lower value 0.969 | locus YER016W, strain bim1, stronger effect = lower value 0.962 | locus YER110C, stronger effect = lower value 1.01 | locus YER111C, strain swi4, stronger effect = lower value 0.944 | locus YER155C, strain BEM2 (second series), stronger effect = lower value 0.887 | locus YER155C, strain BEM2, stronger effect = lower value 0.98 | locus YER167W, strain BCK2, stronger effect = lower value 0.991 | locus YFR010W, strain ubp6, stronger effect = lower value 0.951 | locus YGL078C, strain dbp3, stronger effect = lower value 1.01 | locus YGL086W, strain mad1, stronger effect = lower value 0.99 | locus YGL167C, strain pmr1, stronger effect = lower value 0.929 | locus YGL173C, strain kem1, stronger effect = lower value 0.952 | locus YGL227W, strain vid30, stronger effect = lower value 0.93 | locus YGL240W, strain doc1, stronger effect = lower value 0.912 | locus YGL248W, strain PDE1, stronger effect = lower value 1.01 | locus YGL253W, strain hxk2, stronger effect = lower value 0.939 | locus YGR078C, strain PAC10, stronger effect = lower value 1.01 | locus YGR135W, strain pre9, stronger effect = lower value 1.01 | locus YGR229C, strain SMI1, stronger effect = lower value 1.03 | locus YGR252W, strain gcn5, stronger effect = lower value 0.982 | locus YHR013C, strain ard1, stronger effect = lower value 0.93 | locus YHR027C, strain rpn1, stronger effect = lower value 0.938 | locus YHR079C, strain IRE1 (second series), stronger effect = lower value 1.01 | locus YHR094C, strain hxt1, stronger effect = lower value 1.01 | locus YHR129C, strain ARP1, stronger effect = lower value 0.993 | locus YHR142W, strain chs7, stronger effect = lower value 0.939 | locus YHR200W, strain rpn10, stronger effect = lower value 1 | locus YIL066C, strain RNR3, stronger effect = lower value 1.01 | locus YIL073C, strain SPO22, stronger effect = lower value 1.1 | locus YIL125W, strain kgd1, stronger effect = lower value 0.991 | locus YIR030C, strain dcg1, stronger effect = lower value 1.01 | locus YJL092W, strain hpr5, stronger effect = lower value 0.94 | locus YJL095W, strain BCK1 (second series), stronger effect = lower value 0.95 | locus YJL115W, strain asf1, stronger effect = lower value 0.922 | locus YJL134W, strain LCB3, stronger effect = lower value 0.998 | locus YJL154C, strain vps35, stronger effect = lower value 0.948 | locus YJL164C, strain tpk1, stronger effect = lower value 0.961 | locus YJL166W, strain qcr8, stronger effect = lower value 0.942 | locus YJL168C, strain set2, stronger effect = lower value 1.01 | locus YJL187C, strain SWE1 (second series), stronger effect = lower value 0.999 | locus YJL187C, strain SWE1, stronger effect = lower value 0.947 | locus YJR043C, strain POL32, stronger effect = lower value 0.997
1.01 (inactive) and 0.838 (active): locus YJL095W, strain BCK1, stronger effect = lower value
active: locus YBR171W, strain sec66, stronger effect = lower value 0.888 | locus YDR137W, strain rgp1, stronger effect = lower value 0.817 | locus YHR079C, strain IRE1, stronger effect = lower value 0.757 | locus YJL129C, strain trk1, stronger effect = lower value 0.847 | locus YJR066W, strain TOR1, stronger effect = lower value 0.779
